PubChem BioAssay AID1851 (National Center for Advancing Translational Sciences (NCATS), 2009)
“And” between values parts separate entries of the source, which are not always exact repeats. Equal entries are not always repeated. The whole screen tested about 16,000 compounds, of which about 5,100 (32%) were called active. Inconclusive results (about 25%) are left out. Some of the results follow. A number with no mark means an inactive call. The call rests on the fitted dose curve; in most records, active means well fitted curve in the direction sought with a large enough effect; inconclusive means small, poorly fitted or top-dose-only effect, or effect the other way; inactive means no such curve, though single readings can be large or run the other way.
On the % scale 0 is the no-effect control and ±100 the full control effect.

These compounds were tested against Cytochrome P450 3A4 (Homo sapiens) (UniProt P08684) (assay: Cytochrome panel assay with activity outcomes). Settings: recombinant CYP, pro-luciferin dealkylation, luminescence, p450-cyp3a4; series mostly up to 57.1 µM.
Cytochrome P450 3A4 (Homo sapiens), sequence (P08684 whole entry, looked up): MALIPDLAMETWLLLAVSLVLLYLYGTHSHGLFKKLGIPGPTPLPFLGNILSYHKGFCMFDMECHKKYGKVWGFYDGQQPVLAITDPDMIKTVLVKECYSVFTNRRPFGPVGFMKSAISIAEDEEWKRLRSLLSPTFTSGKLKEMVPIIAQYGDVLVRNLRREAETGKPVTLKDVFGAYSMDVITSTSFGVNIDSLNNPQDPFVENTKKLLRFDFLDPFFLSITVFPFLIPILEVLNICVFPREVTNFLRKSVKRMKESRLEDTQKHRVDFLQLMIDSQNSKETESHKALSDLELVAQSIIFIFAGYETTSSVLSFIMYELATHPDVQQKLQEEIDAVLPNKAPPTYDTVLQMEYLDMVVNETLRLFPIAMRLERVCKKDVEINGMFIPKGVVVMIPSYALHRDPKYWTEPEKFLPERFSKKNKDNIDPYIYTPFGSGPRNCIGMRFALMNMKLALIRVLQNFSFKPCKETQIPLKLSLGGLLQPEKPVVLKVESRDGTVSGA
NCCNC(=O)c1ccc(Cl)cc1 was tested, and the AC50 was “inactive”.
With CCCn1nc2cc(C(=O)NCc3ccc(C)cc3)ccc2c1OC the AC50 was 14.1 µM (active).
Cc1cccn2c(/C=N/OCc3ccc(F)cc3)c(-c3ccc(Cl)cc3)nc12 was tested, and the AC50 was “inactive”.
With O=C1C2ON(c3ccccc3)C(c3ccncc3)C2C(=O)N1c1ccccc1 (configuration not stated) the AC50 was 14.1 µM (active).
In the case of Clc1ccc(Sc2ccc(/C=N/n3cnnc3)o2)cc1, the AC50 is reported as 1.12 µM (active).
COc1cc(/C=C2/C(=N)N3C=CSC3=NC2=O)ccc1OCCCOc1ccccc1C was tested, and the AC50 was 15.8 µM (active).
C[N+]1(CCC(=O)c2ccco2)CC2CCC(CC2)C1 (configuration not stated) gave an activity, negative = inhibition of 1.47% [at 11.4 µM].
Work on CCNc1nnc(-c2ccncc2)s1 yielded an activity, negative = inhibition of -14.1% [at 11.4 µM].
O=C(c1csnn1)N1CCC[C@@]2(CCN(Cc3nccs3)C2)C1 was tested, and the AC50 was 15.8 µM (active).
N/N=C1/c2ccccc2N[C@H]1OC(=O)Nc1ccccc1 showed an activity, negative = inhibition of -29.3% [at 11.4 µM].
O=C(OCn1ncc(Cl)c(Cl)c1=O)c1cccc(C(F)(F)F)c1 was tested, and the AC50 was “inactive”.
For CCC(=O)Nc1ccc2c(c1)C(=O)c1ccccc1C2=O, the AC50 was 7.08 µM (active).
In the case of Cc1cnc(CNc2ncnc3ccc(-c4ccoc4)cc23)cn1, the AC50 is reported as 15.8 µM (active).
CCc1cc2c(NCCO)ncnc2s1 was tested, and the AC50 was “inactive”.
For Cc1nc(Cl)c(C#N)cc1-c1ccccc1, the AC50 was “inactive”.
For COc1cc(CNCc2cccs2)ccc1OCC(N)=O, the AC50 was “inactive”.
With COc1cc(OC)cc(C(=O)NCC(=O)OC2CCOC2=O)c1 (configuration not stated) the AC50 was 25.1 µM (active).
For Cc1cccc(OCC(=O)NNC(=O)CSc2ncc(C#N)c(N)n2)c1, the AC50 was 14.1 µM (active).
N=C(N)SCC(=O)O gave an activity, negative = inhibition of -3.45% [at 11.4 µM].
In the case of N#Cc1ccccc1Sc1ccccc1N, the AC50 is reported as 17.8 µM (active).
For O=C(CCN1C(=O)C2C3C=CC(C3)C2C1=O)Nc1c(F)cccc1F (configuration not stated), the AC50 was 3.98 µM (active).
In the case of CO[C@@H]1COC(=O)C/C=C\[C@H](C)[C@@H](NS(=O)(=O)c2ccc(C)cc2)COC(=O)C/C=C\[C@@H]1C, the AC50 is reported as 3.98 µM (active) and 3.16 µM (active).
CCN1C(=O)[C@H]2[C@H]3[C@H](O)[C@H](O)C/C(=N/O[C@@H]4O[C@H](COC(C)=O)[C@@H](OC(C)=O)[C@H](OC(C)=O)[C@H]4OC(C)=O)[C@@H]3CC[C@@H]2C1=O was tested, and the activity, negative = inhibition was -5.68% [at 11.4 µM].
With COc1ccccc1N(CC(=O)NCC1CCCO1)C(=O)CNS(=O)(=O)c1ccc(C)cc1 (configuration not stated) the AC50 was 7.94 µM (active).
For C[N+]1(C)CCC(=C(c2ccccc2)c2ccccc2)CC1, the AC50 was “inactive”.
With COc1ccc(Cc2nc3ccc(S(=O)(=O)N4CCOCC4)cc3[nH]2)cc1OC the AC50 was 12.6 µM (active).
CCN(CC)C(=O)c1ccc(O)c(OC)c1 was tested, and the activity, negative = inhibition was -14.6% [at 25.6 µM].
With CCOC(=O)c1sc(C)c(C(=O)NCC(C)(C)CN(C)C)c1N the AC50 was “inactive”.
In the case of CCCSc1nc(NCc2ccco2)c2c3c(sc2n1)COC(C)(C)C3, the AC50 is reported as 15.8 µM (active).
For COc1cc2cc(CN(CCCO)S(=O)(=O)c3ccccc3Cl)c(=O)[nH]c2cc1OC, the AC50 was 14.1 µM (active).
Cc1ccc(C(CC(N)=O)c2ccco2)cc1 (configuration not stated) was tested, and the AC50 was “inactive”.
With CCOC(=O)CSc1cc(C(F)(F)F)nc(-c2ccccn2)n1 the AC50 was “inactive”.
With COC(=O)[C@]1(C)CCC(c2ccc(C)cc2)=C(CC(=O)O)C1 the activity, negative = inhibition was -9.37% [at 11.4 µM].
With COCCn1c(=O)c(-c2cccs2)nc2cncnc21 the AC50 was 15.8 µM (active).
In the case of O=C(CN1C(=O)NC2(CCCCCC2)C1=O)N1CCN(S(=O)(=O)c2ccc(Cl)cc2)CC1, the AC50 is reported as 6.31 µM (active).
For COc1ccc2c(c1)c(CC(=O)O)c(C)n2C(=O)c1ccccc1, the AC50 was “inactive”.
For CCCCC1=NN2C(=N)CC(=O)N=C2S1, the AC50 was “inactive”.
Compound CCOc1ncccc1C(=O)OCC(=O)Nc1cc(C)ccc1C has an activity, negative = inhibition of 0.451% [at 2.29 µM].
With COc1ccc(-c2cc(C(F)F)nc(-n3nc(C)cc3C)n2)cc1 the AC50 was 10 µM (active).
With COC(=O)N/N=C\C=C\c1ccc2c(c1)OCO2 the AC50 was “inactive”.
C/C(CC(=O)Nc1cc(Cl)ccc1Cl)=N\NC(N)=S was tested, and the AC50 was 14.1 µM (active).
Nc1nc2c(ncn2[C@@H]2C=C[C@@H](CO)C2)c(=O)[nH]1 showed an activity, negative = inhibition of -2.95% [at 11.4 µM].
Compound O=C(O)CNC(=O)c1ccccc1O has an activity, negative = inhibition of -5.63% [at 11.4 µM].
In the case of COc1ccc(CNc2ncncc2-c2ccc(C(=O)N(C)C)cc2)c(OC)c1, the AC50 is reported as 0.501 µM (active).
In the case of CS(=O)(=O)Nc1cccc(-c2nc(Nc3ccncc3)c3ccccc3n2)c1, the AC50 is reported as 3.98 µM (active).
With CCCOc1ccc(C(=O)NNC(=S)NC(=O)c2cc(-c3ccccc3)nc3ccccc23)cc1 the AC50 was 8.91 µM (active).
With C/C(=N/NC(=O)c1cccs1)c1ccc(NC(=O)COc2ccc(Cl)cc2Cl)cc1 the activity, negative = inhibition was -10.1% [at 2.29 µM].
With Clc1ccccc1-c1nc(Nc2ccncc2)c2ccccc2n1 the AC50 was 3.98 µM (active).
CCN1CCN(CCC(=O)Nc2cccc(OC)c2)CC1 was tested, and the AC50 was “inactive”.
For O=C(c1ccccc1)c1ccc2nc(-c3ccc(NC(=O)c4ccccc4F)cc3)[nH]c2c1, the AC50 was “inactive”.
With CS(=O)(=O)c1ccc(Cn2c3c(c4cc(F)cc(F)c42)CCC[C@H]3CC(=O)O)cc1 the AC50 was 39.8 µM (active).
With Cc1ccc(OCC(=O)N/N=C\c2c(C)n(C)c3ccccc23)c([N+](=O)[O-])c1 the AC50 was 7.08 µM (active).
For Cc1[nH]n(-c2ccccc2)c(=O)c1CCOC(=O)c1ccc(C(F)(F)F)cc1, the AC50 was 14.1 µM (active).
With CC(C)CCN1CC(C(=O)N2CCN(c3ccc(F)cc3)CC2)CC1=O (configuration not stated) the AC50 was “inactive”.
NCC(=O)Nc1ccccc1 was tested, and the activity, negative = inhibition was -12.7% [at 11.4 µM].
With COc1ccc(C2=Nc3cccc4cccc(c34)N2)cc1 the AC50 was “inactive”.
For COc1ccc(O[C@H]2C=C[C@@H](c3ccccc3)O[C@H]2COC(=O)CC/C(C)=N\O[C@@H](C)c2cc(-c3c(C)cc(C)cc3C)no2)cc1, the AC50 was 3.16 µM (active).
Work on Cn1c(=S)c2[nH]c(SCCN3C(=O)c4ccccc4C3=O)nc2n(C)c1=O yielded an activity, negative = inhibition of -20.9% [at 11.4 µM].
In the case of Cn1c(=O)c2[nH]cnc2n(C)c1=O, the AC50 is reported as “inactive”.
Cn1ncc(Cl)c1C(=O)Nc1cccnc1 was tested, and the AC50 was “inactive”.
For O=c1cc(-c2ccccc2)[nH]n1-c1ccc([N+](=O)[O-])cc1, the AC50 was 14.1 µM (active).
For CCCNC(=O)c1c(C)cc(=O)oc1C, the AC50 was “inactive”.
In the case of C/C(CCc1ccc2c(c1)OCO2)=N\N=C1\NC(=O)CC(C(=O)Nc2ccccc2)S1 (configuration not stated), the AC50 is reported as 2.24 µM (active).
COCCn1c(=O)c(-c2cccs2)nc2cnc(OC)nc21 was tested, and the AC50 was 10 µM (active).
With Cc1ccccc1-c1cncnc1NCc1ccccc1 the AC50 was 0.316 µM (active).
With CC(C)=CCC/C(C)=C/CO/N=C1/C[C@@H](O)[C@@H](O)[C@@H]2[C@@H]3C(=O)N(C(C)(C)C)C(=O)[C@H]3CC[C@@H]12 the activity, negative = inhibition was -26.7% [at 11.4 µM].
CN(C)CCO[C@@H](c1ccc(Cl)cc1)c1ccccn1 was tested, and the AC50 was “inactive”.
In the case of COc1ccc(CCNC(=O)c2nnn(CC(=O)Nc3ccccc3C)c2N)cc1OC, the AC50 is reported as 12.6 µM (active).
COC(=O)c1ccccc1Oc1c(F)c(F)nc(N2CCOCC2)c1F was tested, and the AC50 was “inactive”.
With CN(C)c1ncc2nc(-c3ccc(F)cc3)c(=O)n(CCc3ccccc3)c2n1 the AC50 was “inactive”.
O=S(=O)(NC1CCN(Cc2ccccc2)CC1)c1cccc2cccnc12 was tested, and the AC50 was 15.8 µM (active).
With CC(C)NC(=O)CC(=O)N/N=C/c1ccc(F)cc1 the AC50 was “inactive”.
With Cc1ccc(OCC(=O)NNC(=O)c2cc3ccccc3o2)cc1C the AC50 was “inactive”.
In the case of CCN(/C=N/c1sc2c(c1C#N)CCCCC2)CC, the activity, negative = inhibition is reported as -17.6% [at 2.29 µM].
For Cc1ccc(S(=O)(=O)NC(=O)c2cccn2C)cc1, the AC50 was “inactive”.
With COC(=O)c1cc(NC(=O)CC2NC3CCCCC3NC2=O)cc(C(=O)OC)c1 (configuration not stated) the AC50 was 28.2 µM (active).
COc1ccccc1CN1CCC2(CC1)CCN(S(=O)(=O)c1ccccc1)CC2 was tested, and the AC50 was “inactive”.
C=CCNCCCCOc1c(Cl)cc(C)cc1Br was tested, and the AC50 was 14.1 µM (active).
COc1ccccc1CNCC(O)(c1ccc(Cl)cc1)c1ccc(Cl)cc1 was tested, and the AC50 was 3.55 µM (active).
In the case of COc1ncc2nc(-c3cn(C)c4ccccc34)c(=O)n(CCC#N)c2n1, the AC50 is reported as 6.31 µM (active).
Compound CCC(C)Nc1nc(OCC(F)(F)F)nc(OCC(F)(F)F)n1 (configuration not stated) has an activity, negative = inhibition of 4.7% [at 11.4 µM].
In the case of CCOC(=O)c1c(C)[nH]c(C)c1C(=O)COC(=O)c1cccc(S(=O)(=O)N(CC)CC)c1, the AC50 is reported as 0.316 µM (active).
C=CC[C@@H]1C=C[C@H](O/N=C(\C)CCN2CCc3nc(-c4ccccc4)c(-c4ccccc4)cc3C2)[C@H](CO)O1 was tested, and the AC50 was 3.98 µM (active).
For S=c1nc[nH]c2c1ncn2Cc1ccco1, the activity, negative = inhibition was -14.9% [at 11.4 µM].
With COc1ccc(CSc2nnnn2C)cc1[N+](=O)[O-] the AC50 was “inactive”.
CCSC1=C(C#N)C2(CCCCC2)C(C#N)=C(N)N1 was tested, and the AC50 was 8.91 µM (active).
Nc1ncnc2nc(N3CCN(CCO)CC3)[nH]c12 showed an activity, negative = inhibition of -3.68% [at 11.4 µM].
For Cc1cnc(CNc2ccnc(-c3ccccc3C(F)(F)F)n2)cn1, the AC50 was “inactive”.
For CC(CP(=O)(O)O)NC(=O)Cc1ccccc1 (configuration not stated), the AC50 was “inactive”.
For Clc1ccc(CCNc2nc3ccccc3s2)cc1, the AC50 was 15.8 µM (active).
Cc1nc(SC(C(=O)c2ccccc2)c2ccccc2)n[nH]1 (configuration not stated) was tested, and the AC50 was 7.08 µM (active).
With Cn1ncc2c(Cl)ncnc21 the activity, negative = inhibition was -9.04% [at 11.4 µM].
For Cc1onc(-c2ccccc2Cl)c1C(=O)Nc1nnc(Cc2ccc(Cl)cc2)s1, the AC50 was 3.16 µM (active).
In the case of CC(=O)NC(CCS(C)(=O)=O)C(=O)Nc1c(F)cccc1F (configuration not stated), the AC50 is reported as “inactive”.
For Cc1oc(C(C)(C)C)cc1C(=O)Nc1cccc(/C=C/C(=O)O)c1, the AC50 was “inactive”.
With O=C(CCN1CCOCC1)Nc1ccc(F)cc1F the activity, negative = inhibition was -14.9% [at 11.4 µM].
In the case of Cc1c(C(=O)NN2CCN(C)CC2)cccc1[N+](=O)[O-], the AC50 is reported as “inactive”.
